Only some compounds are listed: those with a hit (about 9% of all), similar ones and a draw of the others.
ALOX12 inh: inhibitors of human 12S-lipoxygenase ALOX12 | P18054 | purified 12hLO, xylenol orange hydroperoxide absorbance | Potency, µM (series often up to 108 µM), usual class: inhibitors | 1.1% of 580,000 active
Target sequence (P18054 whole entry, looked up): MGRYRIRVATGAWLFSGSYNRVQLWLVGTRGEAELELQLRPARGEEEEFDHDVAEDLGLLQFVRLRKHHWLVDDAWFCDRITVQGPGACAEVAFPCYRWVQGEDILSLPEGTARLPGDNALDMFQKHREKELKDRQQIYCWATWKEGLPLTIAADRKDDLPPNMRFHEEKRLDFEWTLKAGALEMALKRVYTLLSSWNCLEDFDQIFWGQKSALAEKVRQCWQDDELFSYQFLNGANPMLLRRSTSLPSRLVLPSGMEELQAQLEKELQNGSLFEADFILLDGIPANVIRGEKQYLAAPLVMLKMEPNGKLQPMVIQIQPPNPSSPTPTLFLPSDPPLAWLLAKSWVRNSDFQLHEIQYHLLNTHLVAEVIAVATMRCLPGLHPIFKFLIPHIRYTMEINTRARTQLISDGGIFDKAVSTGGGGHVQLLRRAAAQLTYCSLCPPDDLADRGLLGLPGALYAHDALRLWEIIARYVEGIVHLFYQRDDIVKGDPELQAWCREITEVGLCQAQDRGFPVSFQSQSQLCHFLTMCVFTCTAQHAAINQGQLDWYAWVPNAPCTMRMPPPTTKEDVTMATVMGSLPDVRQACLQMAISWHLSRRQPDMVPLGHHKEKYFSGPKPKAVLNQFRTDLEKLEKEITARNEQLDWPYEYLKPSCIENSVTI
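Purified human 12hLO at 150 nM in 25 mM Hepes, 0.01% Triton X-100, pH 7.0, preincubated 15 min at room temperature with compound. Reaction started with 40 uM arachidonic acid, 30 min at room temperature. Hydroperoxide measured by Fe-xylenol orange, 573/405 nm absorbance ratio.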
PLK1 PBD inh: PLK1 (human) polo-box domain binding inhibition; 2.8% of 360,000 active; Plk1 PBD binding of FITC phosphopeptide, fluorescence polarization; Potency, µM, actives largely listed as inhibitors; P53350; also: series mostly up to about 57 µM; nearly all actives have a fitted effect of over 65% in size
G9a inh: blocks human histone lysine methyltransferase G9a | G9a H3K9 monomethylation, AlphaScreen, 2 h | Potency, µM (series often up to 102 µM), hits mostly inhibitors | 8.8% of 350,000 active | AID 504332; also: nearly all actives have a fitted effect of over 75% in size
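Compounds were preincubated with 20 nM G9a for 15 min, after which biotinylated H3K9 peptide (500 nM) and SAM (20 uM) started a 2 h room-temperature reaction. Monomethylated product was quantified by antibody-based AlphaScreen chemiluminescence.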
BAZ2B block: blocks human BAZ2B; Potency, µM (doses to about 114 µM), usual class: inhibitors; AlphaScreen BAZ2B-H3K14Ac peptide displacement; 4.4% of 360,000 active; also: nearly all actives have a fitted effect of over 60% in size
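Protein-peptide AlphaScreen: BAZ2B 50 nM, b-H3K14Ac 50 nM, 1x PBS pH 7.4 + 0.01% Tween-20. Preincubation 30 min RT; cpd 30 min RT (top 110 uM); beads 20 min RT, light-protected.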
JMJD2A Tudor: blocks the human JMJD2A Tudor domain; O75164; AlphaScreen JMJD2A-Tudor / H3K4me3 peptide binding; Potency, µM (top dose mostly 114 µM), most hits filed as inhibitors; 4.4% of 390,000 active; also: nearly all actives have a fitted effect of over 50% in size
HP1b chromo inh: inhibitors of HP1-beta chromodomain binding to methylated histone tails; P83916; AlphaScreen HP1-beta / biotin-H3K9me3 peptide binding; Potency, µM (top dose mostly 114 µM), most hits filed as inhibitors; 0.56% of 390,000 active; AID 540317; also: nearly all actives have a fitted effect of over 70% in size
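Compound inhibition of the preformed complex between 50 nM HP1-beta and 50 nM biotinylated H3K9me3 peptide was read by AlphaScreen. Buffer was PBS pH 7.4 with 0.01% Tween-20. Incubations ran 30 min at room temperature, with 10 ug/mL donor/acceptor beads.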
Hits are given with their value; i = inactive; ? = inconclusive; nt = no result shown; [ ] = dose if it differs, or a comment. Calls follow the shape of the dose curve; as a rule, active = well fitted curve in the direction sought with a large enough effect; inconclusive = small, poorly fitted or top-dose-only effect, or another doubt; inactive = no such curve, though single readings can be large; an effect the other way counts as inactive or inconclusive.

SMILES	ALOX12 inh	PLK1 PBD inh	G9a inh	BAZ2B block	JMJD2A Tudor	HP1b chromo inh
CN(C)CCCN(C(=O)c1ccc(S(=O)(=O)N(C)Cc2ccccc2)cc1)c1nc2cc3c(cc2s1)OCO3	?	i	50µM	?	50µM	i
Cc1[nH]c2ccc(F)cc2c1CCN(Cc1ccco1)C(=S)NC(C)(C)C	i	i	?	nt	?	i
COc1cc(/C=N/NC(=O)c2cc(C34CC5CC(CC(C5)C3)C4)[nH]n2)ccc1O	i	i	?	i	i[11.4 µM]	i
Cc1c2c(nc3c(C(=O)NC4CCCC4)cnn13)CCCC2	i	i	i	i	i	i
COc1cc(C)c(S(=O)(=O)N2CCCC2)cc1C	i	i	i	i	i	i
COc1ccc(NC(=O)c2c(NCc3cccs3)sc3c2CCCCC3)cc1	?	nt	7.94µM	39.8µM	50.1µM	i
COc1cccc(NC(=O)[C@@H]2CCCN2C(=O)[C@@H]2Cc3ccccc3CN2C(=O)OC(C)(C)C)c1	i	i	i	i	i	i
Cc1nc(NCCN2CCOCC2)c2nnn(Cc3c(F)cccc3Cl)c2n1	i	i	i	i	i	i
Cc1ccc(-c2nnc(SCC(=O)N3CCCC3)o2)cc1C	?	i	50µM	i	?	i
O=C(Nc1ccccc1)Nc1ccccc1	i	i	i[2.33 µM]	nt	i	i
CN(CC(=O)NCc1ccccc1)Cc1ccc(Cl)cc1	i	i	i	i	i	i
CCSc1nc2n(n1)C(c1cccc(O)c1)C1=C(CC(C)(C)CC1=O)N2 (stereo not given)	i	nt	nt	nt	nt	nt
O=C(O)c1cccc(N2C(=O)c3cccc4c(Cl)ccc(c34)C2=O)c1	i	i	?	i	i	i
CCc1ccc(CNCCN2CCCC2)cc1	i	nt	nt	nt	nt	nt
COc1ccc(CC(=O)NCC(=O)N/N=C/c2c[nH]c3ccccc23)cc1	i	i	i	i	i	i
CC(=O)Nc1nnc(-c2c(-c3ccccc3Cl)noc2C)o1	i	i	i	?	17.8µM	i
COc1ccc2c(c1)-c1nc(NC(=O)c3ccccc3F)sc1CC2	?	nt	i	i	i	i
CN(C)CCCn1c(=S)[nH]c2ccccc2c1=O	i	i	50µM	i	i	i
CN(C)CCCn1c(=S)[nH]c2sc3c(c2c1=O)CCCC3	14µM	19µM	7.9µM	?	22µM	?
Cc1c(C(=O)NCC2COc3ccccc3O2)oc2ccc(S(=O)(=O)N3CC(C)CC(C)C3)cc12 (stereo not given)	i	i	i[2.33 µM]	i	i	i
CCN1C(=O)/C(=C/C=C2\N(CC)c3cc(S(=O)(=O)N(C)C)ccc3N2c2ccccc2)SC1=S	i	i	?	8.9µM	i[11.4 µM]	i
CN(C)c1cccc(C(=O)Nc2nnc(Cc3ccccc3)s2)c1	?	i	39.8µM	i	?	i
COC(=O)c1ccc(C2/C(=C(/O)c3ccc(OC)cc3)C(=O)C(=O)N2CC2CCCO2)cc1 (stereo not given)	i	i	i[12.7 µM]	i	i	i
CCCCN(CCCC)CC(O)Cn1cc(/C=C/C(=O)c2ccccc2)c2ccccc21 (stereo not given)	44.7µM	nt	?	i	?	i
COc1cc(/C=C2/SC(=O)N(Cc3ccccc3)C2=O)ccc1OCc1ccncc1	i	i	i[12.7 µM]	i	?	i
SMILES	ALOX12 inh	PLK1 PBD inh	G9a inh	BAZ2B block	JMJD2A Tudor	HP1b chromo inh
Cc1cccc(OCC(=O)Nc2sc3c(c2C#N)CCC3)c1	i	i	i	i	i	i
O=C(NC(NCc1ccccc1)C(Cl)(Cl)Cl)c1cccnc1 (stereo not given)	i	i	i	i	i	i
O=C(NCC1CCCO1)c1ccccc1NS(=O)(=O)c1ccc(Br)s1 (stereo not given)	i	24µM	nt	nt	i	i
O=c1[nH]c(=S)[nH]c2scc(-c3ccc(Br)cc3)c12	?	27µM	nt	nt	i	i
CN(Cc1cc(C[C@@H]2C[C@H](NS(C)(=O)=O)C2(C)C)no1)c1ccccc1	i	nt	nt	nt	nt	nt
C#CCNC(=O)C(C)c1ncc(C(F)(F)F)cc1Cl (stereo not given)	i	6.7µM	i	i	i[11.4 µM]	i
COc1ccc(OCC(=O)Nc2ccccc2Cl)cc1	i	i	i	50.1µM	i	i
C/C(=N\Nc1ccc(Cl)cc1)c1ccncc1	?	i	?	?	?	i
Cc1cc(Cl)ccc1OCc1nnc2n1CCCCC2	?	i	i	i	i	i
COc1ccc(C2c3c(oc4ccccc4c3=O)C(=O)N2Cc2ccncc2)cc1OC (stereo not given)	i	i	nt	nt	i	i
O=C(Nc1cccc(Cl)c1)c1ccc(OC(=S)N2CCOCC2)cc1	i	i	i	i	i	i
O=C(O)c1cc(-c2ccc(CN3CCCC(CO)C3)o2)ccc1Cl (stereo not given)	i	nt	nt	nt	nt	nt
Cc1cccc(OCC(O)CN2C(C)(C)CC(O)CC2(C)C)c1 (stereo not given)	i	9.5µM	i	i	i[11.4 µM]	i
O=C(CN1CCN(S(=O)(=O)c2ccc(Br)cc2)CC1)c1ccc(O)c(O)c1	?	i	10µM	?	i	i
CC(c1ccccc1)N1C(=O)/C(=C/c2ccncc2)SC1=S (stereo not given)	?	i	28µM	16µM	16µM	?
Cc1cc(=O)oc(C)c1C(=O)O	i	i	i[12.7 µM]	i	i	i
Cc1ccc2nc3c(cc(C(N)=S)c(=N)n3CCCOC(C)C)c(=O)n2c1	?	i	22.4µM	i	?	?
COCc1nncn1C1CCN(C(=O)c2ccc(F)c(Cl)c2)CC1	i	nt	nt	nt	nt	nt
COc1ccccc1C=Cc1ccnc2ccccc12	?	i	nt	nt	i	i
N#Cc1ccc(S(=O)(=O)N2CCN(S(=O)(=O)c3ccc4c(c3)OCCO4)CC2)cc1	nt	nt	nt	nt	i	nt
Cn1c(-c2ccc(S(=O)(=O)N3CCCC3)cc2)csc1=Nc1ccc(Cl)c(Cl)c1	?	nt	?	i	50µM	?
COCCn1c(CCc2ccccc2)n[nH]c1=S	i	i	i	i	?	i
CCOc1ccc2ncc(S(=O)(=O)c3ccccc3)c(N3CCN(c4ccc(OC)cc4)CC3)c2c1	i	i	?	10µM	?	?
NC(=O)CSc1nnc(-c2ccc(S(=O)(=O)N3CCCC3)cc2)n1Cc1ccco1	i	i	?	i	i	i
O=C(CSc1n[nH]c(-c2ccc(Br)cc2)n1)c1cc(F)ccc1F	32µM	nt	nt	nt	nt	nt

High-throughput results: PubChem BioAssay, National Center for Advancing Translational Sciences (NCATS)
